These results are taken from article PMC7862700, “An all-to-all approach to the identification of sequence-specific readers for epigenetic DNA modifications on cytosine”.

Common to all, as to experiment: DAPPL (digital affinity profiling via proximity ligation, sequencing); 10 mM Tris-HCl pH 7.5, 50 mM NaCl, 1 mM DTT, 4% glycerol, room temperature, 30 min; GST-TFs on glutathione beads, 16-mer random dsDNA library, 0.1% formaldehyde crosslink after washing; high values mean tight binding
One assay has as its target T1, FLI1 (Homo sapiens, UniProt Q01543 1-452).
T1 sequence: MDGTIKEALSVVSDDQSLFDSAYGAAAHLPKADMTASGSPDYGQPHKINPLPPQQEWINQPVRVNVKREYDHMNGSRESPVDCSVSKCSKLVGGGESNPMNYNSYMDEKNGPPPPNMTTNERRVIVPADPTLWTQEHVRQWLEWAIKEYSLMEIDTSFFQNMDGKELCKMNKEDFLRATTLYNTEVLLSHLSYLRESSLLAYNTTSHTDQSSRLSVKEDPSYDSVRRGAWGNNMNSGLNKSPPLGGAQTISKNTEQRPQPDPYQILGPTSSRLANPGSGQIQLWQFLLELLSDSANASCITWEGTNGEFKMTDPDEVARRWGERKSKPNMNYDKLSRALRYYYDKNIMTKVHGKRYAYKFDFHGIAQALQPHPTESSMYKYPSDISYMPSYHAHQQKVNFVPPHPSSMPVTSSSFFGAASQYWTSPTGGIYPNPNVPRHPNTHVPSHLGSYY
To be noted: protein: recombinant; tags: N-terminal GST; dsDNA, one strand shown. In outline:
(§1)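 The binding signal reported is, for every hexamer, its read frequency for a factor over its read frequency for the tag-only sample. Reads came from pools of yeast-expressed, GST-fused human transcription factors on glutathione beads, barcoded with DNA and mixed with that sample, which were incubated with 200 nmole of a random double-stranded 16-mer DNA library in Tris/NaCl/DTT/glycerol buffer at room temperature for 30 min. After washing, the pools were crosslinked with 0.1% formaldehyde, proximity-ligated with BsaI/T4 ligase for 1 h at 37 °C, PCR-amplified and sequenced on an Illumina NextSeq500.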

In a further assay the target is T2, ELK1 (Homo sapiens, UniProt P19419 1-428).
T2 sequence: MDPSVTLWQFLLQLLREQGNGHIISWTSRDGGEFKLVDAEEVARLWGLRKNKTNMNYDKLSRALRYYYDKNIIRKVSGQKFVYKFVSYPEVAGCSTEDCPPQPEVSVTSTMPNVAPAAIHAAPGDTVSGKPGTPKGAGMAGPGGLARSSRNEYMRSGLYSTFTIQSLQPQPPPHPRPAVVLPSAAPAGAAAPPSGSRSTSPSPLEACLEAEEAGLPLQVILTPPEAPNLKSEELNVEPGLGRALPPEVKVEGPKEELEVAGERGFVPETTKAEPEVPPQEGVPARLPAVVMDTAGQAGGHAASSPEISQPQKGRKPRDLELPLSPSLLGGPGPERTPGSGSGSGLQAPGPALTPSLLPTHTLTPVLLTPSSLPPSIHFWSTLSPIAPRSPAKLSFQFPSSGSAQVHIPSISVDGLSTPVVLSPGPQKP
To be noted: protein: recombinant; tags: N-terminal GST; dsDNA, one strand shown. In outline: as §1

Another assay deals with T3, GABPA (Homo sapiens, UniProt Q06546 1-454).
T3 sequence: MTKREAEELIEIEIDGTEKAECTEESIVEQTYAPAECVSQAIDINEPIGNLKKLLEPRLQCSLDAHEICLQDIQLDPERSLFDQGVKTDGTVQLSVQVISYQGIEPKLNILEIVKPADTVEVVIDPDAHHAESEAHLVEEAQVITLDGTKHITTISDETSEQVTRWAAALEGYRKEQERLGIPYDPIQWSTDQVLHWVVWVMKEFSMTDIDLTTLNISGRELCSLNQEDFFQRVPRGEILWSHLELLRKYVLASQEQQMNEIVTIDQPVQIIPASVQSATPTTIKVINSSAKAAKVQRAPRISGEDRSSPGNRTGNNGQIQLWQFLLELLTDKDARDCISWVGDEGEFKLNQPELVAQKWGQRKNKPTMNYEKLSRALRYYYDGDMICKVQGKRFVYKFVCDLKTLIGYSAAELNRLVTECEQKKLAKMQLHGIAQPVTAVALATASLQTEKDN
Particulars: protein: recombinant; tags: N-terminal GST; dsDNA, one strand shown. In outline: as §1

The target in the next assay is T4, ERG (Homo sapiens, UniProt P11308 1-479).
T4 sequence: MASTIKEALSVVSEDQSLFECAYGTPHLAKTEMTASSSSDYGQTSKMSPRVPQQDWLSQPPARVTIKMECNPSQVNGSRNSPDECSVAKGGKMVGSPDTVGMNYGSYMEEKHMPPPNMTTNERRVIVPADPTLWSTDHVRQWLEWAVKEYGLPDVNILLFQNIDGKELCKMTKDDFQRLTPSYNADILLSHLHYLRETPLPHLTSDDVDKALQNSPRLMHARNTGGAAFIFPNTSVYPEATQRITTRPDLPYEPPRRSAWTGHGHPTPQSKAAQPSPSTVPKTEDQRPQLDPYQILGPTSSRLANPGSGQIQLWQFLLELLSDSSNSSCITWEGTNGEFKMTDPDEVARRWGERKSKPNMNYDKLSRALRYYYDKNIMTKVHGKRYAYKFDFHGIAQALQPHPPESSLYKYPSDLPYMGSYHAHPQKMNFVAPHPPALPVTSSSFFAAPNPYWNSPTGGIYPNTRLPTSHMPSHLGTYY
Particulars: protein: recombinant; tags: N-terminal GST; dsDNA, one strand shown. In short, it runs like this: as §1

The next assay concerns the target ELF1 (Homo sapiens, UniProt P32519 1-619). To be noted: protein: recombinant; tags: N-terminal GST; dsDNA, one strand shown. In short, it runs like this:
as §1

The next assay concerns the target T5, EHF (Homo sapiens, UniProt Q9NZC4 1-300).
T5 sequence: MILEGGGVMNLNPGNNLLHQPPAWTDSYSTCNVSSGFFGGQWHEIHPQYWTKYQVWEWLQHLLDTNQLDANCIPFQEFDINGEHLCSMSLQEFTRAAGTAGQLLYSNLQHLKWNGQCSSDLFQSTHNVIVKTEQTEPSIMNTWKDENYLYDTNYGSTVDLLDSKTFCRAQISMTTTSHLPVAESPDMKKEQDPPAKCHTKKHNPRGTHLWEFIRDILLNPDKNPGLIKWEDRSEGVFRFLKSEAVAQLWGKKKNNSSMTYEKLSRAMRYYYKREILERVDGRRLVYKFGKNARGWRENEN
To be noted: protein: recombinant; tags: N-terminal GST; dsDNA, one strand shown. In outline:
as §1

A further assay has as its target SPI1 (Homo sapiens, UniProt P17947 1-270). Particulars: protein: recombinant; tags: N-terminal GST; dsDNA, one strand shown. In short, it runs like this:
as §1

The next assay deals with SPIB (Homo sapiens, UniProt Q01892 1-262). To be noted: protein: recombinant; tags: N-terminal GST; dsDNA, one strand shown. In short, it runs like this:
as §1

The target of the next assay is T6, ELK3 (Homo sapiens, UniProt P41970 1-407).
T6 sequence: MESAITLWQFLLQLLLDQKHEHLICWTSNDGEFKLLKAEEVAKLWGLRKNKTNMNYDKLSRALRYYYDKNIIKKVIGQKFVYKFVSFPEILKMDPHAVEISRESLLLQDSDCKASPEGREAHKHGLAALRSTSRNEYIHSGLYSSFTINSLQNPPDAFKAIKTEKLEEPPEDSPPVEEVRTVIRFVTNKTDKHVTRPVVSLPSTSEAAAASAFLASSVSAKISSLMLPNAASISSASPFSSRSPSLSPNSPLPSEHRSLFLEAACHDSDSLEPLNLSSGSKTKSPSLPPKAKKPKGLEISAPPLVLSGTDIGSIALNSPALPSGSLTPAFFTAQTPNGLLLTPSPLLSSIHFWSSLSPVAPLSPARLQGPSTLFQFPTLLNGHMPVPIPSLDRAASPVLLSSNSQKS
To be noted: protein: recombinant; tags: N-terminal GST; dsDNA, one strand shown. In short, it runs like this:
as §1

The target of another assay is T7, FEV (Homo sapiens, UniProt Q99581 1-238).
T7 sequence: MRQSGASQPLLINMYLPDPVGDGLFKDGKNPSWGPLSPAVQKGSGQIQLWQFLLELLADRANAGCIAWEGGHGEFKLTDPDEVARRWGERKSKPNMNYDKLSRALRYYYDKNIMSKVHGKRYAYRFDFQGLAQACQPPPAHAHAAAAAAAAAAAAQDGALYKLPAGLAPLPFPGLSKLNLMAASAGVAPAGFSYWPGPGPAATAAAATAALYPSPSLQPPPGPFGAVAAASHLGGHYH
To be noted: protein: recombinant; tags: N-terminal GST; dsDNA, one strand shown. In short, it runs like this:
as §1

The target of a further assay is ETV5 (Homo sapiens, UniProt P41161 1-510). Particulars: protein: recombinant; tags: N-terminal GST; dsDNA, one strand shown. In short, it runs like this: as §1
ETV5, sequence (P41161 whole entry): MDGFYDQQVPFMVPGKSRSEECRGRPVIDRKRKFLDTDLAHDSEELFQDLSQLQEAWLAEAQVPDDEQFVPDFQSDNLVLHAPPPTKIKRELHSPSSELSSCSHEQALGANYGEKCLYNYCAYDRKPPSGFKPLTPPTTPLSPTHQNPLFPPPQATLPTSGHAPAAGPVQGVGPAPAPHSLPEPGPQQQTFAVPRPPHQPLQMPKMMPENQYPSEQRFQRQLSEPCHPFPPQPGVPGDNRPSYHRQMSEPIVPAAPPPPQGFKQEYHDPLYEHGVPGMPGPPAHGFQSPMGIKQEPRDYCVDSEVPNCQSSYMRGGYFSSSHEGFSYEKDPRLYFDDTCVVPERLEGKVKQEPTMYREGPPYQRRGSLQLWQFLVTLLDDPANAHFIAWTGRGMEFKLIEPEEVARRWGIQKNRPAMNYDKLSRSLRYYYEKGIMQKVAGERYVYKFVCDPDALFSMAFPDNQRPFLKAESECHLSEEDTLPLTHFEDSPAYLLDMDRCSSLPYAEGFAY
For another assay, the target named is HSF1 (Homo sapiens, UniProt Q00613 1-529). To be noted: protein: recombinant; tags: N-terminal GST; chain copies: 3; dsDNA, one strand shown. In outline: as §1
HSF1, sequence (Q00613 whole entry): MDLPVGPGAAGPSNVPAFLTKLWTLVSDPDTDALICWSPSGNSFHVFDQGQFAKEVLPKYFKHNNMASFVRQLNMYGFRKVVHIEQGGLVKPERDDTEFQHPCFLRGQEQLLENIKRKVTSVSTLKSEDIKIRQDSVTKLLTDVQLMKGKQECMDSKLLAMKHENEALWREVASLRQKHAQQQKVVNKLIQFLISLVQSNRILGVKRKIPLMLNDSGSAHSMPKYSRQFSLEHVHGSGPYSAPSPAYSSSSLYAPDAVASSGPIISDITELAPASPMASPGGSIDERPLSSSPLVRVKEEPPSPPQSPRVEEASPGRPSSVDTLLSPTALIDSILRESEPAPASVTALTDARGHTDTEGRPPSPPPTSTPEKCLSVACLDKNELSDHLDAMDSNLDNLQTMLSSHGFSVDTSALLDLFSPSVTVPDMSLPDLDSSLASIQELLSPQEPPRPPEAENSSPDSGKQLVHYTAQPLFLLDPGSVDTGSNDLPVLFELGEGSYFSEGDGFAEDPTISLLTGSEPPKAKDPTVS
The next assay concerns the target T8, SPIC (Homo sapiens, UniProt Q8N5J4 1-248).
T8 sequence: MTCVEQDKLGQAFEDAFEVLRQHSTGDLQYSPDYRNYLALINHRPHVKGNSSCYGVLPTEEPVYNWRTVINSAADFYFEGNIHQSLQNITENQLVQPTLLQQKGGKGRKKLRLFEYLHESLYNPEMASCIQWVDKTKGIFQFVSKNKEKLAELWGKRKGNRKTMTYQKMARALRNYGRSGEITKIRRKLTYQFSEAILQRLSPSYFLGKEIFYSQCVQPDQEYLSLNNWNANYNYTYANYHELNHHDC
To be noted: protein: recombinant; tags: N-terminal GST; dsDNA, one strand shown. In outline: as §1

For a further assay, the target named is ELF4 (Homo sapiens, UniProt Q99607 1-663). Particulars: protein: recombinant; tags: N-terminal GST; dsDNA, one strand shown. In outline:
as §1

The target in another assay is T9, ELK4 (Homo sapiens, UniProt P28324-2 1-405).
T9 sequence: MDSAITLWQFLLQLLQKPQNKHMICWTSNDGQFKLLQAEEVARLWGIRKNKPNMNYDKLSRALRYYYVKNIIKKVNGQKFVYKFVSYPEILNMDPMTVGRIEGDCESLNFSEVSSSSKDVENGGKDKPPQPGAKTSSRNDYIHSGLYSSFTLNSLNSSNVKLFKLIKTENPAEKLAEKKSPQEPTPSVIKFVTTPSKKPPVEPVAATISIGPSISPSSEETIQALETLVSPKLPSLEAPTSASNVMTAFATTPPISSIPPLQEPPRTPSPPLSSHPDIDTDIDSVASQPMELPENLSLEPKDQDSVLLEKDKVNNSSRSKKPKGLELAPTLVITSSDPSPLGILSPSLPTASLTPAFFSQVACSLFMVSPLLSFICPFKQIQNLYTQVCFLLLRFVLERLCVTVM
Particulars: protein: recombinant; tags: N-terminal GST; dsDNA, one strand shown. In outline: as §1

Another assay deals with T10, ETV2 (Homo sapiens, UniProt O00321 1-342).
T10 sequence: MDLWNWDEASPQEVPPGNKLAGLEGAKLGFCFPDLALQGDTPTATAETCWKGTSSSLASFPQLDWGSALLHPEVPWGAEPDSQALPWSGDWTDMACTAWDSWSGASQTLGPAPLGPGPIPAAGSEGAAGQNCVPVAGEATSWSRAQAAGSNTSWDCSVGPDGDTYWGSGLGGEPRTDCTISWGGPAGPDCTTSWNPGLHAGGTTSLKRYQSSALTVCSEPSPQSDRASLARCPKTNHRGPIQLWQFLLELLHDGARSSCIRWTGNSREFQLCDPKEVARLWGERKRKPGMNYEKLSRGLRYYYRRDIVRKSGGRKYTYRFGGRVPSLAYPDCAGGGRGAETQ
To be noted: protein: recombinant; tags: N-terminal GST; dsDNA, one strand shown. In short, it runs like this: as §1

The target in a further assay is T11, ELF3 (Homo sapiens, UniProt P78545 1-371).
T11 sequence: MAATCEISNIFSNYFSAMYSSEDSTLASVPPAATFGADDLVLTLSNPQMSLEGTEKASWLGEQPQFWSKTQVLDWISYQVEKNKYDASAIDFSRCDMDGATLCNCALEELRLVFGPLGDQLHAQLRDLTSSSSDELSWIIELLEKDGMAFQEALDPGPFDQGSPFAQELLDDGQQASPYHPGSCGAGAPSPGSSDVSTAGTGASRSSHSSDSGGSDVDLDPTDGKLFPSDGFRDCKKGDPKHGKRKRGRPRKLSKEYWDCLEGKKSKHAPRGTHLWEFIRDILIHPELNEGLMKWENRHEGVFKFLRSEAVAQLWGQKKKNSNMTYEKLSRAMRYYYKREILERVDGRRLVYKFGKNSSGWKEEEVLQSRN
To be noted: protein: recombinant; tags: N-terminal GST; dsDNA, one strand shown. In short, it runs like this:
as §1

The target of the next assay is CRX (Homo sapiens, UniProt O43186 1-299). Particulars: protein: recombinant; tags: N-terminal GST; dsDNA, one strand shown. In outline: as §1
CRX, sequence (O43186 whole entry): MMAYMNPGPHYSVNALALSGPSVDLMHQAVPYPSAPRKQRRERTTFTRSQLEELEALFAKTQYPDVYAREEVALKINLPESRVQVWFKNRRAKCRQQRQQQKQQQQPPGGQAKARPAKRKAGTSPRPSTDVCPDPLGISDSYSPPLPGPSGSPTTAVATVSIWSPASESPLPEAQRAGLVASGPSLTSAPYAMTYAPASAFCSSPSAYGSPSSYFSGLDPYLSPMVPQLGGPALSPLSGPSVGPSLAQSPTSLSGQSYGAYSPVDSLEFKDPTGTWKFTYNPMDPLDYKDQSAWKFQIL
A further assay has as its target ETV1 (Homo sapiens, UniProt P50549 1-477). Particulars: protein: recombinant; tags: N-terminal GST; dsDNA, one strand shown. In outline: as §1

ETV1, sequence (P50549 whole entry): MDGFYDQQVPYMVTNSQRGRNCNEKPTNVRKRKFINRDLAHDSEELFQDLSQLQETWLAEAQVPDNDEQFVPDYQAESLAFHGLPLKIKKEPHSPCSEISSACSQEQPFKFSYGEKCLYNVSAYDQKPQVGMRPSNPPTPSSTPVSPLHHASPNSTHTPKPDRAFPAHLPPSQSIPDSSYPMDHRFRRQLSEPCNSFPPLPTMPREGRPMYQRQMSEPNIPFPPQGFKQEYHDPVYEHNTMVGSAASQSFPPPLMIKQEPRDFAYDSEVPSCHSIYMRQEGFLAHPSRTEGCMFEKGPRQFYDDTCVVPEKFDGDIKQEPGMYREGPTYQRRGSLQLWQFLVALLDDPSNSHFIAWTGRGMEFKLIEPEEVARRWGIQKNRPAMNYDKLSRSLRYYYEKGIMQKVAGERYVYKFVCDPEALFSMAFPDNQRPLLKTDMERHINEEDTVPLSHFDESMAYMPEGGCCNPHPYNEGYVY
ELF1, sequence (P32519 whole entry): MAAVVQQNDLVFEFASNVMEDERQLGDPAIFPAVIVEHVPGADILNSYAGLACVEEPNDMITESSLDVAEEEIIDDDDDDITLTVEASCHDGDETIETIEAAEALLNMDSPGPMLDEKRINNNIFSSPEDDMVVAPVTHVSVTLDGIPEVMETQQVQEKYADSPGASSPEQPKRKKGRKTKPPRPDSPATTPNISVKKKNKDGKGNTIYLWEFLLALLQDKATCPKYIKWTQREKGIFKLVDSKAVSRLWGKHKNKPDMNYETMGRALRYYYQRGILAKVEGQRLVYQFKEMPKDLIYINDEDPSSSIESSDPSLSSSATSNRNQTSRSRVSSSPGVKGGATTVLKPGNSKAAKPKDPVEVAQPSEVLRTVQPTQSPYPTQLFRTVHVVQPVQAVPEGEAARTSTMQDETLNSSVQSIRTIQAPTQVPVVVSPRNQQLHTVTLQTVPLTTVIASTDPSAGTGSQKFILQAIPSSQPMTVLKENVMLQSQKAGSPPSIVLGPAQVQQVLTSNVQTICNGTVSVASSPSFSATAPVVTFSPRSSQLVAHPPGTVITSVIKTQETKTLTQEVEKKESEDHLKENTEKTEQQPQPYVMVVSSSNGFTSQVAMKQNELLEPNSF
ELF4, sequence (Q99607 whole entry): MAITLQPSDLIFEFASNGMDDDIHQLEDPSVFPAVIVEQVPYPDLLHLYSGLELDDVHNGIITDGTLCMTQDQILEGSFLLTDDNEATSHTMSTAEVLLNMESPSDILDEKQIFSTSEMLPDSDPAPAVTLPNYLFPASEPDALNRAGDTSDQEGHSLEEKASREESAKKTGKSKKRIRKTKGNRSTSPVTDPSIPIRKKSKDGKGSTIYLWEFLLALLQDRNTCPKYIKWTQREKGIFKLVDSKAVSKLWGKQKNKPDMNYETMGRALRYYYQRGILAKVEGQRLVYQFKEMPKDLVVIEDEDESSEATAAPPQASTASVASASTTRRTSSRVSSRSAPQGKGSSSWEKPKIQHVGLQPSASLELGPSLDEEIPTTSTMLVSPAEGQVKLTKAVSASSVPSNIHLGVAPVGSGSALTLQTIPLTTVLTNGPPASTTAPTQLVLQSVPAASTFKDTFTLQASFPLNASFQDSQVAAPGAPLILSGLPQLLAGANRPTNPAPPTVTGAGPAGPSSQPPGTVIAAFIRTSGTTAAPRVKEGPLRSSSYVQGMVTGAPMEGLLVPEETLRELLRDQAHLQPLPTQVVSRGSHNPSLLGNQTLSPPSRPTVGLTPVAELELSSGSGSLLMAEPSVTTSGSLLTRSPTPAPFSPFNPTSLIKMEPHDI
SPIB, sequence (Q01892 whole entry): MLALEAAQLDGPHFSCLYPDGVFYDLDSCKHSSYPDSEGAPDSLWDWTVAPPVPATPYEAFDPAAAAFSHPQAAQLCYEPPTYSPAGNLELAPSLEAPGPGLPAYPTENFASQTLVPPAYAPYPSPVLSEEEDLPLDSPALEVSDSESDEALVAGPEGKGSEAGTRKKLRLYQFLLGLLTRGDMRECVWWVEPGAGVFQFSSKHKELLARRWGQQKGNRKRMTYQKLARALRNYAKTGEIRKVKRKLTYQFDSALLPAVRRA

ATTGCT: the binding signal was 1.24 fold enrichment (6-mer frequency, TF over GST control) with FLI1; 1.19 fold enrichment (6-mer frequency, TF over GST control) with ELK1; 1.27 fold enrichment (6-mer frequency, TF over GST control) in the assay with GABPA; 1.25 fold enrichment (6-mer frequency, TF over GST control) with ERG; 1.24 fold enrichment (6-mer frequency, TF over GST control) in the assay with ELF1; 1.31 fold enrichment (6-mer frequency, TF over GST control) in the assay with EHF. Also, the binding signal was 1.1 fold enrichment (6-mer frequency, TF over GST control) with SPI1; 1.3 fold enrichment (6-mer frequency, TF over GST control) in the assay with SPIB; 1.22 fold enrichment (6-mer frequency, TF over GST control) with ELK3; 1.22 fold enrichment (6-mer frequency, TF over GST control) with FEV; 1.16 fold enrichment (6-mer frequency, TF over GST control) with ETV5; 1.14 fold enrichment (6-mer frequency, TF over GST control) with HSF1. In addition, the binding signal with SPIC is 1.32 fold enrichment (6-mer frequency, TF over GST control); in the assay with ELF4, 1.19 fold enrichment (6-mer frequency, TF over GST control); in the assay with ELK4, 1.16 fold enrichment (6-mer frequency, TF over GST control); with ETV2, 1.22 fold enrichment (6-mer frequency, TF over GST control); with ELF3, 1.28 fold enrichment (6-mer frequency, TF over GST control); with CRX, 1.17 fold enrichment (6-mer frequency, TF over GST control). Further, the binding signal in the assay with ETV1 was 1.27 fold enrichment (6-mer frequency, TF over GST control).
